Inhibition data for 93 compounds are collected here from PubChem BioAssay AID624040 (The Scripps Research Institute Molecular Screening Center, 2012).

Hit rate of the full screen: of about 360,000 compounds, about 2,100 (0.58%) were called active. This is one part of a sample in which actives are shown more often than they occur.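 Rule for the calls: active = inhibition above a per-plate cutoff, the mean of that plate's test compounds plus 3 SD (cut at about 27% in these data); inactive = the rest.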

The inhibition is the change of the read-out against control, counted positive when it falls.

For this experiment, the target named is Muscarinic acetylcholine receptor M5 (Homo sapiens) (UniProt P08912). Briefly: CHRM5 blockers of acetylcholine calcium response – CHO cells, Fluo-8 calcium fluorescence, primary screen (AID 624040).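 Note: 0% = acetylcholine EC80 with DMSO and 100% = DMSO without agonist.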 The conditions noted are these: CHO-hM5 cells, ACh EC80, at 3 µM, active compounds read high.
Sequence of Muscarinic acetylcholine receptor M5 (Homo sapiens) (P08912 whole entry, looked up): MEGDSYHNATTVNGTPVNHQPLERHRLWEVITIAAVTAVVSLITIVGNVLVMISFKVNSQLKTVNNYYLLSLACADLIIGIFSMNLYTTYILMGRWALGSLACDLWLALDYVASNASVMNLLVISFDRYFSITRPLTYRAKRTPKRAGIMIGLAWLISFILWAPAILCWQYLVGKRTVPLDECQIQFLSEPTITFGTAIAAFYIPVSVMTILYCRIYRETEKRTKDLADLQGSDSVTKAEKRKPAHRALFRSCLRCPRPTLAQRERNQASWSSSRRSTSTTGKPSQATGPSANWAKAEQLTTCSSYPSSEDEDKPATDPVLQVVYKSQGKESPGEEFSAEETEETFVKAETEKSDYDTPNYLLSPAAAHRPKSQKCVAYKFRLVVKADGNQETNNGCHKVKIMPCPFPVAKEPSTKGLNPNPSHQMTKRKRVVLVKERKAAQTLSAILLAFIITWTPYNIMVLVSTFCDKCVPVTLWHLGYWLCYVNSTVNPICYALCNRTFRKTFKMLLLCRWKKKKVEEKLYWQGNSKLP
Regarding `CC(=O)N1CC(=O)N(CC(=O)Nc2ccc(Br)cc2)C1=S`, the inhibition was 15.7% (inactive). As to `Cc1ccc(S(=O)(=O)N(C)CC(=O)NCC(c2ccc(F)cc2)N2CCOCC2)cc1` (stereo not drawn), the inhibition was 4.43% (inactive).

Regarding `Cc1ccc(NC(=S)N2CCN(c3ncccn3)CC2)cc1C`, the inhibition is 0.78% (inactive). In the case of `O=C(c1ccc(Cl)nc1)N1CCN(S(=O)(=O)c2ccc3c(c2)OCCO3)CC1` it was 8.5% (inactive); in that of `O=C(c1c(F)cccc1Cl)N1CCN(S(=O)(=O)c2ccc3c(c2)OCCCO3)CC1`, 32.7% (active); in that of `O=C(c1c(F)cccc1F)N1CCN(S(=O)(=O)c2ccc3c(c2)OCCO3)CC1`, 15.2% (inactive). Turning to `Nc1nonc1-n1nnc(C(=O)N/N=C/c2ccc(Cl)cc2)c1-c1ccc2c(c1)OCO2`, the inhibition is 4.23% (inactive). Then `Cc1ccccc1C(OCC(O)CN1CCCCC1CCO)c1ccccc1` (stereo not drawn), with 1.17% (inactive); and `Cc1ccccc1C(OCCN(C)C)C1CCCCC1` (stereo not drawn), with 98.7% (active). In the case of `CN(C)CCOC1c2ccccc2-c2ccccc21` it was 9.21% (inactive); in that of `Cc1ccc(S(=O)(=O)N2CCN(C(=O)CCC(=O)NC3CCCc4ccccc43)CC2)cc1` (stereo not drawn), 1.42% (inactive); in that of `CCOc1ccc(C(=O)N(Cc2ccc(N(C)C)cc2)C2CCS(=O)(=O)C2)cc1` (stereo not drawn), -0.33% (inactive). With `Cc1noc(C)c1CSCC(=O)Nc1nc2ccc(Oc3ccccc3)cc2s1`, the inhibition was -2.14% (inactive).

In the case of `C=CCNC(=O)c1ccccc1SCc1c(C)noc1C`, the inhibition was -3.18% (inactive).

As for `Cc1noc(C)c1CSc1nnc2ccc3ccccc3n12`, the inhibition is 31.2% (active). Then `CC(C)(C)c1cnnn1-c1ccc([N+](=O)[O-])cc1`, with -0.77% (inactive). As for `CC1(C)C=C2[C@H]3CC[C@@H]4[C@@]5(C)CCC(=O)C(C)(C)[C@@H]5CC[C@@]4(C)[C@]3(C)CC[C@@]2(C(=O)O)CC1`, the inhibition was 0.2% (inactive). `COc1cc2c(cc1OC)C(C(=O)Nc1cc(C)c(OC)c(C)c1)CC(=O)N2` (stereo not drawn): the inhibition was -6.29% (inactive). Then `CC(=O)Nc1ccc(N2C(=O)CCC2=O)cc1C`, with 0.14% (inactive). In the case of `O=C(CN1C(=O)/C(=C\c2ccc(C(F)(F)F)cc2)Sc2ccccc21)NCc1ccco1` it was 18.4% (inactive). As for `CCC(=O)Nc1cc(C(F)(F)F)ccc1N1CCCC1`, the inhibition is 4.4% (inactive).

On to `O=C(CN1CCCCCC1)N1c2ccccc2Sc2ccc(C(F)(F)F)cc21`, for which the inhibition is 98.4% (active). As for `O=C(CN1CCCCC1)N1c2ccccc2Sc2ccc(C(F)(F)F)cc21`, the inhibition is 98.8% (active). Then `O=C(CSc1nc2ccccc2o1)N1c2ccccc2Sc2ccc(Cl)cc21`, with -5.39% (inactive); and `O=C(CN1CCCCCC1)Nc1ccc(Cl)cc1F`, with 7.56% (inactive); and `CCOC(=O)c1c(S(=O)(=O)Nc2ccc(CN3CCC(C)CC3)cc2)c(C)n(C)c1C`, with 0.52% (inactive). For `O=C(Nc1ccc(Cl)cn1)Nc1cccs1`, the inhibition was 31.8% (active). On to `OC(C#CCN1CCOCC1)(c1ccccc1)C1CCCCC1` (stereo not drawn), for which the inhibition is 7.29% (inactive). Then `CSc1nccc(NC(=O)c2ccc(C(C)(C)C)cc2)n1`, with 32.5% (active); and `CN(C)C(=O)c1ccc2c(c1)C1C3CCC(C3)C1C(c1ccccc1)N2` (stereo not drawn), with -2.46% (inactive); and `O=c1cc(CN2CCCCCCC2)c2c(ccc3ccccc32)o1`, with 1.52% (inactive). Then `CC1=C(C(=O)N2CCOCC2)CC(CC(=O)NCc2ccco2)C(=O)N1Cc1ccc(F)cc1` (stereo not drawn), with -4.73% (inactive); and `CN(C(=O)CN1CCN(c2cc(-c3ccc(OCc4ccccc4)cc3)ncn2)CC1)c1ccccc1`, with 27.1% (active); and `CCCn1nc(C(=O)N2CCCc3ccccc32)c2ccccc2c1=O`, with 12.6% (inactive). In the case of `CCOc1ccccc1NC(=S)N1CCN(c2cccc(C)c2C)CC1` it was -0.84% (inactive); in that of `CN(C)C(=O)c1ccc(NC(=O)c2ccccc2-c2ccccc2)cc1`, 12.5% (inactive).

On to `Nc1c(C(=O)c2cccs2)sc2nsc(SCCN3CCCCC3)c12`, for which the inhibition was 47.4% (active). As for `CN(C)c1ccc(NC(=S)N(CCc2ccccc2)C2CC(=O)N(c3c(Cl)cccc3Cl)C2=O)cc1` (stereo not drawn), the inhibition was -4.62% (inactive). Regarding `CCn1ncc(CNC(=O)C2(C)CC2(Br)Br)c1C` (stereo not drawn), the inhibition is 4.36% (inactive). In the case of `Cc1ccc(NC2=C(Cl)C(=O)OC2OC(=O)c2ccccc2C)cc1` (stereo not drawn), the inhibition was 5.07% (inactive). `CC1CCC2(CC1)NC(=O)N(Cc1nnc(-c3cccs3)o1)C2=O` (stereo not drawn): the inhibition is 8.17% (inactive). Take `CCOc1ccc2[nH]c(=O)c(CN(CCCO)S(=O)(=O)c3ccc(F)cc3)cc2c1`: the inhibition is 11.3% (inactive). As to `COc1ccc(CCNC(=O)CCC(=O)NC2CCCCC2)cc1OC`, the inhibition was 15.9% (inactive).

Consider `CCS(=O)(=O)N1CCC(N2CCN(c3ccccc3)CC2)CC1`, for which the inhibition is 8.56% (inactive). As for `Cc1ccccc1NC(=O)Cc1nc(COC(=O)C(C)(C)Oc2ccc(Cl)cc2)cs1`, the inhibition is 0.92% (inactive). As to `CCOc1ccc(NC(=O)CSc2nc3ccccc3c(=O)n2Cc2cccs2)cc1`, the inhibition is 8.62% (inactive). Turning to `COc1ccc(S(=O)(=O)N2CCCC(C(=O)N3CCN(C)CC3)C2)cc1C` (stereo not drawn), the inhibition was 10.1% (inactive). As to `CCN1CCC(O)(/C=C/c2ccc(C)cc2)C(C(=O)/C=C/c2ccc(C)cc2)C1` (stereo not drawn), the inhibition is 5.72% (inactive).

On to `COc1ccc(C(O)(C2CCCCC2)C(CN2CCCC2)c2ccccc2)cc1` (stereo not drawn), for which the inhibition is -3.7% (inactive).

In the case of `CCc1nc2nc(C)c(NS(=O)(=O)c3ccc4c(c3)CCCC4)c(=O)n2[nH]1`, the inhibition was 17.6% (inactive). For `CCc1ccc[n+](-c2nc([O-])sc2C=O)c1`, the inhibition was 9.19% (inactive). In the case of `COc1ccc(C(c2nnnn2C2CCCC2)N2CCN(C/C=C/c3ccccc3)CC2)cc1` (stereo not drawn) it was 42% (active); in that of `COc1cc(C(=O)NCc2nnc(SCC(=O)Nc3nc4ccc(C)cc4s3)o2)cc(OC)c1OC`, -2.26% (inactive); in that of `COc1cc(OC)cc(C(=O)NC(=S)N2CCN(c3ccc(C(F)(F)F)cc3[N+](=O)[O-])CC2)c1`, 18.9% (inactive). In the case of `CCCCC(C(=O)NC(C)(C)C)N(Cc1ccccc1)C(=O)c1snc(C(N)=O)c1N` (stereo not drawn) it was -2.14% (inactive). Regarding `COc1ccccc1CNC(=O)c1ccc(Cl)c(S(=O)(=O)N2CCCC2)c1`, the inhibition is -2.46% (inactive). Take `Cc1ccc(C(=O)N2CC(=O)Nc3ccc(F)cc3C2c2ccc(F)cc2)cc1` (stereo not drawn): the inhibition is 11.2% (inactive). Then `Nc1nnc(SCC(=O)Nc2ccc3nc(SCC(=O)Nc4ccccc4)sc3c2)s1`, with 43.5% (active); and `O=C(O)C(c1cccs1)C1(O)CCCCC1` (stereo not drawn), with 9.55% (inactive). In the case of `CCN(C(=O)CSc1nnnn1-c1ccc(OC)cc1)C1CCS(=O)(=O)C1` (stereo not drawn) it was 12.8% (inactive); in that of `COc1ccccc1NC(=O)N(O)C1(C#N)CCCCC1`, 4.25% (inactive). Then `COn1c(=O)c(=O)n(OC)c2ccccc21`, with 6.69% (inactive). `Cc1cc(N2CCCC2)ccc1NC(=O)COc1ccc(Cl)cc1`: the inhibition was -1.18% (inactive). In the case of `COc1ccc(-c2cc(C(=O)N(C)Cc3ccc(OC)c(OC)c3OC)c3ccccc3n2)cc1OC` it was 29.8% (active).

On to `O=C1NC[C@H](Cc2ccc(O)cc2)N(C[C@@H]2CCCN2C[C@H](Cc2ccccc2)N2C[C@H](Cc3ccccc3)N(CC3CCCCC3)C(=O)C2=O)C1=O`, for which the inhibition was -4.87% (inactive). Consider `Fc1ccc(COc2cccc(-c3n[nH]c(=S)o3)c2)cc1`, for which the inhibition was 8.85% (inactive).

Take `Cc1ccc(NC(=O)CN(C)CC(=O)Nc2cccc(F)c2)cc1[N+](=O)[O-]`: the inhibition is 35.5% (active).

For `COc1ccc(NC(=O)COC(=O)c2ccc(NS(=O)(=O)/C=C/c3ccccc3)cc2)cc1`, the inhibition is 14.2% (inactive). Consider `O=C(NC(=S)NC1CCS(=O)(=O)C1)c1cccc([N+](=O)[O-])c1` (stereo not drawn), for which the inhibition is -3.13% (inactive). As to `CN1CCN(C(=O)C2=C[C@H](c3ccc4c(c3)OCO4)C[C@H](OCc3ccc(CO)cc3)O2)CC1`, the inhibition was 3.48% (inactive).

For `O=C(CCc1nnc2ccc(NCc3ccccc3Cl)nn12)NCC1CCN(C2CCCC2)C1` (stereo not drawn), the inhibition is 1.64% (inactive). Then `CCOc1ccc(N2C(=O)CC(N(CCc3ccc(OC)c(OC)c3)C(=S)Nc3ccccc3)C2=O)cc1` (stereo not drawn), with 30.8% (active). Consider `COc1cccc(N(CC(=O)NCc2ccccc2)C(=O)CCC(=O)Nc2nccs2)c1`, for which the inhibition is 9.51% (inactive). Then `CCCNC(=O)NCc1ccc(N2CCCC2=O)cc1`, with -1.94% (inactive); and `COc1cccc(CNc2nc3cc(-c4csc5ccccc45)sc3c(=O)n2C)c1`, with 2.12% (inactive); and `Cc1ccc(C(=O)NCC(c2cccs2)N(C)C)cc1S(=O)(=O)N1CCOCC1` (stereo not drawn), with 4.49% (inactive).

With `CC(C)c1ccc(NC(=O)COC(=O)c2ccc(CN3CCCC3=O)cc2)cc1`, the inhibition was 11.4% (inactive).

As for `CC(=O)c1c(C)[nH]c(C(=O)COC(=O)c2cccc(S(=O)(=O)N(C)c3ccccc3)c2)c1C`, the inhibition is 74.2% (active). With `CCCC(C(=O)OCCN(CC)CC)(c1ccccc1)c1ccccc1`, the inhibition was 48.8% (active). In the case of `COc1ccc(OCCCCN2CCC(C)CC2)cc1` it was 5.32% (inactive); in that of `CN(C)CCNc1ccc(-c2n[nH]c(=O)c3ccccc23)cc1[N+](=O)[O-]`, 5.87% (inactive). Then `COCCn1c(SCC(=O)Nc2cc(OC)ccc2OC)nc2c(c1=O)SC(C)C2` (stereo not drawn), with 3.68% (inactive). In the case of `COc1ccccc1C(CNC(=O)c1cccc(S(=O)(=O)Nc2ccc(F)cc2)c1)N(C)C` (stereo not drawn) it was 98% (active); in that of `COc1ccc(C(=O)Oc2ccc(-c3nnco3)cc2)cc1S(=O)(=O)N1CCOCC1`, 15.9% (inactive); in that of `O=C(NCc1ccccc1)C1=C[C@H](C2CC2)C[C@H](OCc2ccc(CO)cc2)O1`, 8.59% (inactive). Take `Cn1cccc1C(=O)N1CCc2ccccc2C1`: the inhibition was -2.44% (inactive). In the case of `COc1ccc(OC)c(C2N(c3ccccn3)C(=O)C3CCCN32)c1` (stereo not drawn) it was 2.53% (inactive); in that of `CCOc1c(OC)cccc1C(=O)NCC1(c2ccccc2)CCCC1`, 15.3% (inactive); in that of `COc1ccc(C)cc1NC(=O)C(OC(=O)c1cccc(S(=O)(=O)N(C)c2ccccc2)c1)c1ccccc1` (stereo not drawn), -1.67% (inactive).

Regarding `CC(C)(C)C(=O)c1c(N)[nH]c(C(=O)c2ccccc2)c1-c1ccc(F)cc1`, the inhibition was -1.9% (inactive). Regarding `Cc1ccc(NC(=O)OCCNC(=O)c2ccncc2)cc1`, the inhibition was 50% (active). In the case of `Cc1ccc(S(=O)(=O)N2CCC(C(=O)N3CCCCCCC3)CC2)cc1` it was 1.57% (inactive); in that of `O=C(Nc1ccc(S(=O)(=O)NCC2CCCO2)cc1)c1ccc(F)cc1` (stereo not drawn), 1.2% (inactive).
